Settings in all cases: mRNA level, 48 h; actives raise or lower the signal
Read-out in assay [1]: Tumor necrosis factor receptor superfamily member 6 (Homo sapiens) (UniProt P25445)
As to the kind of experiment: LTEA_HepaRG_FAS: Life Technologies and Expression Analysis (LTEA) Assay for Fas cell surface death receptor (FAS) using HepaRG (AID 2283447). The method, boiled down: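 Differentiated human HepaRG cells, pre-cultured 48 h, were exposed in duplicate for 48 h to 8-point half-log concentrations (top 100 uM, 0.5% DMSO) in serum-free induction medium; FAS mRNA measured by qRT-PCR, normalized to ACTB/GAPDH/POLR2A, bidirectional fit versus DMSO.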

Read-out in assay [2]: Fatty acid synthase (Homo sapiens) (UniProt P49327)
As to the kind of experiment: LTEA_HepaRG_FASN: Life Technologies and Expression Analysis (LTEA) Assay for Fatty Acid Synthase (FASN) using HepaRG (AID 2283448). The method, boiled down: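 Transcript-level assay: HepaRG liver cells are treated for 48 h across an eight-point range topping at 100 uM, and FASN mRNA, normalized to three housekeeping genes, is compared with DMSO controls in both directions.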

Read-out in assay [3]: Cyclin D2 (CCND2), CCND2 (gene 894)
Nature of the assay: LTEA_HepaRG_CCND2: Life Technologies and Expression Analysis (LTEA) Assay for Cyclin D2 (CCND2) using HepaRG (AID 2283449).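 Further: CCND2 transcript measured by TaqMan qRT-PCR and normalised to three housekeeping genes.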 The method, boiled down:
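Differentiated human HepaRG cells were exposed for 48 h in serum-free induction medium to eight half-log concentrations topping at 100 uM (0.5% DMSO vehicle). CCND2 mRNA was quantified by TaqMan qRT-PCR, normalised to ACTB, GAPDH and POLR2A, and fitted bidirectionally against DMSO.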

Read-out in assay [4]: Cyclin Dependent Kinase Inhibitor 1A (CDKN1A), CDKN1A (gene 1026)
As to the kind of experiment: LTEA_HepaRG_CDKN1A: Life Technologies and Expression Analysis (LTEA) Assay for Cyclin Dependent Kinase Inhibitor 1A (CDKN1A) using HepaRG (AID 2283450). The gist of the method:
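Differentiated HepaRG cells in serum-free induction medium, exposed 48 h in duplicate to eight half-log concentrations up to 100 uM in 0.5% DMSO. mRNA measured by TaqMan qRT-PCR, normalized to ACTB, GAPDH, POLR2A; bidirectional fit versus DMSO.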

Read-out in assay [5]: Cyclin D1 (CCND1), CCND1 (gene 595)
Nature of the assay: LTEA_HepaRG_CCND1: Life Technologies and Expression Analysis (LTEA) Assay for Cyclin D1 (CCND1) using HepaRG (AID 2283451). The method, boiled down: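 Differentiated HepaRG cells exposed 48 h in serum-free induction medium to eight half-log concentrations from 100 uM top, 0.5% DMSO, duplicates. CCND1 mRNA measured by Fluidigm TaqMan qRT-PCR, normalised to ACTB, GAPDH, POLR2A; bidirectional fit.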

Read-out in assay [6]: catalase (CAT), CAT (gene 847)
As to the kind of experiment: LTEA_HepaRG_CAT: Life Technologies and Expression Analysis (LTEA) Assay for catalase (CAT) using HepaRG (AID 2283452).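 On AC50: TaqMan qRT-PCR signal normalized to ACTB GAPDH and POLR2A housekeeping genes.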 The gist of the method:
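Differentiated HepaRG cells in serum-free induction medium were dosed 48 h in duplicate, eight half-log concentrations from 100 uM in 0.5% DMSO. Transcript measured by TaqMan qRT-PCR, normalised to ACTB/GAPDH/POLR2A, fitted bidirectionally against DMSO.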

Read-out in assay [7]: flavin-containing dimethylaniline monooxygenases 3 (FMO3), FMO3 (gene 2328)
Nature of the assay: LTEA_HepaRG_FMO3: Life Technologies and Expression Analysis (LTEA) Assay for flavin-containing dimethylaniline monooxygenases 3 (FMO3) using HepaRG (AID 2283453).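 On AC50: FMO3 transcript by TaqMan qRT-PCR normalized to ACTB GAPDH and POLR2A.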 The gist of the method:
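HepaRG, 48 h exposure, 8-pt half-log series from 100 uM, 0.5% DMSO vehicle, duplicates; FMO3 transcript by Fluidigm TaqMan qRT-PCR, housekeeping-normalized; gain/loss fit vs DMSO.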

Read-out in assay [8]: growth arrest and DNA damage 45 (GADD45A), GADD45A (gene 1647)
Nature of the assay: LTEA_HepaRG_GADD45A: Life Technologies and Expression Analysis (LTEA) Assay for growth arrest and DNA damage 45 (GADD45A) using HepaRG (AID 2283458). The gist of the method:
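Human HepaRG liver cells are treated in duplicate for 48 h with chemicals in 0.5% DMSO, highest concentration 100 uM. Expression is read by qRT-PCR and analyzed in both directions against vehicle.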

Read-out in assay [9]: Forkhead box O3 (FOXO3), FOXO3 (gene 2309)
Nature of the assay: LTEA_HepaRG_FOXO3: Life Technologies and Expression Analysis (LTEA) Assay for Forkhead box O3 (FOXO3) using HepaRG (AID 2283459). The gist of the method:
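Differentiated human HepaRG cells in serum-free induction medium were exposed in duplicate for 48 h to eight half-log concentrations up to 100 uM in 0.5% DMSO. FOXO3 mRNA was quantified by qRT-PCR, normalized to ACTB, GAPDH and POLR2A, with bidirectional fitting versus DMSO.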

Read-out in assay [10]: Forkhead box O1 (FOXO1), FOXO1 (gene 2308)
Nature of the assay: LTEA_HepaRG_FOXO1: Life Technologies and Expression Analysis (LTEA) Assay for Forkhead box O1 (FOXO1) using HepaRG (AID 2283456). The gist of the method: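 Differentiated human HepaRG cells in serum-free induction medium were exposed in duplicate for 48 h to eight half-log concentrations (top 100 uM, 0.5% DMSO). FOXO1 mRNA was measured by TaqMan qRT-PCR, normalised to ACTB, GAPDH and POLR2A, and fitted bidirectionally against DMSO.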

Calls of active or inactive are those of the source. How the source made its calls: active means hit-call score of the fitted dose curve at least 0.9, where 1 is the maximum; inactive means score below 0.9.

Fatty acid synthase (Homo sapiens), sequence (P49327 whole entry, looked up): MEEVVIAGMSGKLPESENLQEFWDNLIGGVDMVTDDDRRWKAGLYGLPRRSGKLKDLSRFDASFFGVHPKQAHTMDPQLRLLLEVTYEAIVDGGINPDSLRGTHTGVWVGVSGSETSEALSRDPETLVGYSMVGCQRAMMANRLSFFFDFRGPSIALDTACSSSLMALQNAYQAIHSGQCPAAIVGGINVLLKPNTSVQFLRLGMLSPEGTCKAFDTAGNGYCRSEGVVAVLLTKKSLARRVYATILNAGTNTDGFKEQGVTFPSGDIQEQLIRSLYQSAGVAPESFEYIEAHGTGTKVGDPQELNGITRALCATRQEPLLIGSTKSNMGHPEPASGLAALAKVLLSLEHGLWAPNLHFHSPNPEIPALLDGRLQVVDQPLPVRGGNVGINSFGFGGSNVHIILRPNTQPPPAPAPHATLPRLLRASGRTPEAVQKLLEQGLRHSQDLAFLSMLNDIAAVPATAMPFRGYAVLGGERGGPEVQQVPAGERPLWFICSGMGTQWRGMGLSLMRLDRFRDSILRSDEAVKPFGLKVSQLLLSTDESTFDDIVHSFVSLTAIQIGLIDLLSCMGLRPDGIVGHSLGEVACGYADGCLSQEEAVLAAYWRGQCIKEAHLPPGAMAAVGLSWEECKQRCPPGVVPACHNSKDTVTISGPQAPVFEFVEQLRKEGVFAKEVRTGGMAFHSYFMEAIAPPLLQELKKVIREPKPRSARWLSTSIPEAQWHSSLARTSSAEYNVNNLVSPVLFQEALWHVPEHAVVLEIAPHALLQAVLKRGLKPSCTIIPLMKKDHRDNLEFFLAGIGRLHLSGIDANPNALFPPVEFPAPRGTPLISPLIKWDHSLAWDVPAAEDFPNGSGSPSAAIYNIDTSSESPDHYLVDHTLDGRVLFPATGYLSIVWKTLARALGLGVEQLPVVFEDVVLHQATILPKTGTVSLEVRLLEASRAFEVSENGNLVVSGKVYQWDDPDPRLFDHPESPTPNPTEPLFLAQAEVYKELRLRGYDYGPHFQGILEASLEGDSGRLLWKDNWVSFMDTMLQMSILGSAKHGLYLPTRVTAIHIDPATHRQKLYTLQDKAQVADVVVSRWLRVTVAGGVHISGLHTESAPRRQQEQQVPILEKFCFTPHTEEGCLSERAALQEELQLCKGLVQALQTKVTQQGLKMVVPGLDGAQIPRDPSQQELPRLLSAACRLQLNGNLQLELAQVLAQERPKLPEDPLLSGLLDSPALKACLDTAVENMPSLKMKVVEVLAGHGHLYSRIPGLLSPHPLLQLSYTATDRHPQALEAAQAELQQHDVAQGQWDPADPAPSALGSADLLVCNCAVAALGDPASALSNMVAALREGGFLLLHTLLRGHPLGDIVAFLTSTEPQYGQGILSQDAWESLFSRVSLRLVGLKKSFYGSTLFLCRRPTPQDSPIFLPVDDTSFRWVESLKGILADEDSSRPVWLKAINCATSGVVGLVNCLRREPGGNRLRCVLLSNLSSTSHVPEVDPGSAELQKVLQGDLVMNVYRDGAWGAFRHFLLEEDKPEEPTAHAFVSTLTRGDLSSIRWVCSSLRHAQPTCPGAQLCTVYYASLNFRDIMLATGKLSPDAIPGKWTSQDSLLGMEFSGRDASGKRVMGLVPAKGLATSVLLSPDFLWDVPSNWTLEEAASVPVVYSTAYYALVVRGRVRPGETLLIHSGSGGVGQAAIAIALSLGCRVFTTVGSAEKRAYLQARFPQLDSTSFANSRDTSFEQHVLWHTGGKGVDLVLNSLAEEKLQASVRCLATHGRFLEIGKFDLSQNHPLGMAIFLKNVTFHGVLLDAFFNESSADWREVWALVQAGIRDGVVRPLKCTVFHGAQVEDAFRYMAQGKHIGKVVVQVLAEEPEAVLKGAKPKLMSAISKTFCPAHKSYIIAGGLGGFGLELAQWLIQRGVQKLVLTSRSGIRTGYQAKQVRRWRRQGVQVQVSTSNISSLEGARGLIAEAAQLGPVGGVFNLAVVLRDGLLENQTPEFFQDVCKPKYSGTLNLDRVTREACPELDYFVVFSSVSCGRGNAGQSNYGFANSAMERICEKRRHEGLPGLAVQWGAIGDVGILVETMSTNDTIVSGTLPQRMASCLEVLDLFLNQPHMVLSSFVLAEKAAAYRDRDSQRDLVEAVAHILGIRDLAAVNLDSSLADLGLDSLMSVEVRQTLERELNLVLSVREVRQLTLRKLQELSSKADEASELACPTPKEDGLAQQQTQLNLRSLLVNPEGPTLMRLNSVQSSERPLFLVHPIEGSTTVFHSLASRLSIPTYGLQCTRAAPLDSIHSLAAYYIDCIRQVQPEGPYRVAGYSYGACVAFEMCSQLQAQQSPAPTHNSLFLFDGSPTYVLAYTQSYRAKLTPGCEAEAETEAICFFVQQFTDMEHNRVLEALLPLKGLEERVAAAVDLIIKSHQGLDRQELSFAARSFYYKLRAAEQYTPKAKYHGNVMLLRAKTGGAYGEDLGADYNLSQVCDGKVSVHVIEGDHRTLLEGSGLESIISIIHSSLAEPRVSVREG

Regarding `CN(C)C(=O)Cl`, the compound was called inactive in [1], in assay [2], in assay [3], in assay [4], in assay [5] and in assay [6]. The result in assay [7], in [8] and in assay [9] was inactive.
As usually defined, the AC50 is the midpoint of the concentration-response curve, whichever way the signal moves. Turning to `c1nc[nH]n1`, the compound was called inactive in assay [1], in [2], in [4], in [5], in assay [6] and in assay [7]. The call in [10], in [8] and in assay [9] was inactive. Further, the AC50 in assay [3] was 0.0353 µM (active).
Take `CCC1(c2ccccc2)C(=O)N=C(O)NC1=O` (stereo unspecified): the call in assay [1], in assay [2], in assay [3], in assay [4], in assay [5] and in assay [6] was inactive. Moreover, the outcome in assay [7], in assay [10], in assay [8] and in assay [9] was inactive.
As for `CC(Cl)(Cl)C(=O)O`, the outcome in [1], in assay [2], in assay [3], in [4], in assay [5] and in [6] was inactive. The call in [7], in [10], in [8] and in assay [9] was inactive.
Turning to `c1cc2c3c(cccc3c1)CC2`, the outcome in assay [1], in assay [2], in assay [3], in [5], in assay [6] and in [7] was inactive. Besides, the outcome in [10], in assay [8] and in [9] was inactive. Also, the AC50 in assay [4] was 0.387 µM (active).
On to `[N-]=[N+]=[N-]`, for which the call in [1], in [2], in assay [3], in [5] and in assay [9] was inactive. The AC50 in assay [4] is 74.9 µM (active); in [6] it was 82.9 µM (active); in assay [7] it was 88.5 µM (active); in assay [10], 76.1 µM (active); in assay [8], 88.1 µM (active).
With `CC(C)(C)OOC(C)(C)C`, the outcome in assay [1], in [2], in assay [3], in [4], in assay [5] and in assay [6] was inactive. Also, the compound was classed as inactive in assay [7], in assay [10], in assay [8] and in assay [9].
As to `CCOS(=O)(=O)OCC`, the compound was classed as inactive in [1], in assay [2], in assay [3], in assay [4], in assay [5] and in assay [6]. In addition, the result in [7], in [10], in assay [8] and in assay [9] was inactive.
For `CCCCCCCc1ccc(O)cc1`, the compound was classed as inactive in [1], in assay [2], in [4], in assay [5], in assay [6] and in assay [7]. In addition, the compound was called inactive in assay [10], in assay [8] and in assay [9].
Consider `CCOP(=S)(OCC)SCSCC`, for which the compound was called inactive in assay [1], in [2], in [4], in assay [5], in [6] and in assay [7]. Moreover, the compound was called inactive in assay [10], in assay [8] and in assay [9].
For `O=[N+]([O-])c1ccccc1`, the outcome in [2], in [3], in assay [4], in [5], in [6] and in assay [7] was inactive. In addition, the compound was called inactive in assay [10], in assay [8] and in [9].

The record behind these values is PubChem BioAssay (EPA / NIEHS).
